ERa SRC1 inh – ERα–SRC-1 coactivator interaction inhibitors, primary screen, biochemical, TR-FRET, ERα LBD, estradiol-bound; Estrogen receptor (Homo sapiens), P03372; TR-FRET ER-alpha LBD / SRC-1 peptide; inhibition, % at 25.6 µM; 86,000 compounds, 1.7% hits; AID 629, 2007; in the data active = inhibition above about 50%;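 note: 0% = receptor plus peptide control and 100% = peptide only without receptor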
ERb coact inh – inhibitors of ERβ-SRC1 coactivator interaction, primary screen, biochemical, TR-FRET, ERβ LBD, SRC-1 peptide | 86,000 compounds, 1.3% hits | inhibition, % at 25.6 µM | Estrogen receptor beta (Homo sapiens), Q92731 | TR-FRET ER-beta LBD / SRC1-Cy5 peptide binding; receptor agonist-loaded with 1 µM estradiol;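 active = compounds whose percent inhibition of the receptor-coactivator binding signal exceeds about 50% in the single-dose screen, limit read from the data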;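 note: 0% = receptor plus peptide wells without compound and 100% = peptide-only wells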
hDAT+cocaine – changed hDAT dopamine uptake under cocaine IC80, either direction, primary screen, cocaine antagonist project, cell-based, LLC-PK1 hDAT, [14C]-dopamine uptake, MLSMR; 110,000 compounds, 1.3% hits; LLC-PK1 hDAT cells, [14C]-dopamine uptake with cocaine IC80; actives deviate in either direction; B-score at 10 µM;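 active = Z score or B-score, a plate-position-corrected score, falls beyond the plate's 99.7% confidence bounds, in either direction; inactive = both scores lie inside the 99.7% bounds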;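 note: scored against the spread of the other compound wells on the same plate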
Target sequence (Q01959 whole entry, looked up): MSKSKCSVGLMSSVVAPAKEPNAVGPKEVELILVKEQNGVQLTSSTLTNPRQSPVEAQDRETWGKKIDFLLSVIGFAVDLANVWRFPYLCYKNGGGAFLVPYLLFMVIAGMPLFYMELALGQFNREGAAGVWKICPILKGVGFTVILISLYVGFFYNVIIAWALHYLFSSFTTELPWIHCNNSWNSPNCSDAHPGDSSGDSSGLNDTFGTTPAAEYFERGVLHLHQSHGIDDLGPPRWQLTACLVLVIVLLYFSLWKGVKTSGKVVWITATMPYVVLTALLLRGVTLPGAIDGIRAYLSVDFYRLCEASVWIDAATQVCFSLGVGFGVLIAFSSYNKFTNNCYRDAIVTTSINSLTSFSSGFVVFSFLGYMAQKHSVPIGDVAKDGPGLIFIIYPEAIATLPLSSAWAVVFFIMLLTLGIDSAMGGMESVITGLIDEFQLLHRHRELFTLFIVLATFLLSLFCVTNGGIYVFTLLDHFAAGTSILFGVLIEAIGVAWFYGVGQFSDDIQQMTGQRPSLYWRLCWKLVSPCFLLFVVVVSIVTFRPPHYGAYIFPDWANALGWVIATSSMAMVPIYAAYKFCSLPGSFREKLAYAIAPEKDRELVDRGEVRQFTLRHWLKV
ERa SRC1 pot – enhancers of ERα–SRC-1 coactivator binding, primary screen, biochemical, TR-FRET, ERα LBD, low estradiol; Estrogen receptor (Homo sapiens), P03372; 86,000 compounds, 1.3% hits; TR-FRET ERalpha-LBD/SRC-Cy5 coactivator binding, 2 h; 100 = basal binding, no effect; coactivator binding (% of control), % at 25.6 µM; in the data active = activity above about 200%;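 note: binding measured in presence of low estradiol as agonist stimulus; 0% = peptide alone without receptor and 100% = receptor with peptide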
MT1-MMP txn act – MT1-MMP promoter reporter activation – cell-based, luciferase luminescence, primary screen; activation factor at 10 µM; HT1080 MT1-MMP promoter luciferase reporter, overnight; hits give high values; 86,000 compounds, 0.16% hits;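 active = activation factor of at least 2 for MT1-MMP transcription at 10 µM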
* marks the source's active call; other numbers are inactive results; . = not tested or not shown; [ ] = remark or other dose. A selection: hits, their analogues and other compounds. The true share with any hit is near 3.8%.

SMILES	ERa SRC1 inh	ERb coact inh	hDAT+cocaine	ERa SRC1 pot	MT1-MMP txn act
Cc1ccc(C(=O)Nc2sc3c(c2C#N)CCCCC3)cc1C	0	-1	-0.67	113	2.3*
COC(=O)C[C@H]1c2cc(C(F)(F)F)ccc2S(=O)(=O)N1Cc1ccccc1	.	.	0.079	.	.
C[C@@]1(C(NC(=O)c2cccs2)c2ccc(-c3ccccc3)cc2)C[C@H]1C1CCCCC1 (stereo partly drawn)	.	.	.	.	1.1
Cc1ccc(Oc2ccc(-c3nc(N)nc(N)n3)cc2)cc1C	10	35	0.084	95	1.1
O=S(=O)(c1ccc(OCC(O)CN2CCN(c3ccc(F)cc3)CC2)cc1)N1CCOCC1 (stereo not drawn)	2	10	-0.3	89	1.1
COc1ccc(OC)c(-c2cc(C(=O)N3CCc4ccccc4C3)no2)c1	.	.	2.9*	.	1.1
O=C(Nc1ccccc1)C1=C[C@@H](c2ccc(Br)cc2)C[C@@H](OCCCCO)O1	.	.	0.39	.	.
O=C1c2ccccc2C(=O)N1CCCc1nc2ccccc2c(=O)n1CCCn1ccnc1	-7	0	-0.0049	516*	1.2
CCC(=O)O[C@]1(C(=O)SCF)[C@H](C)C[C@H]2[C@@H]3C[C@H](F)C4=CC(=O)C=C[C@]4(C)[C@@]3(F)[C@@H](O)C[C@@]21C	.	.	0.43	.	.
Cc1ccc(-n2c(SCC(=O)NCc3ccco3)nc3sc4c(c3c2=O)CC(C)(C)SC4)cc1	5	14	0.47	139	1
CC1=C(C#N)C(Nc2ccc(C)cn2)(C(F)(F)F)C(=O)N1 (stereo not drawn)	5	12	-0.63	228*[fluorescence artefact?]	1.1
O=S(=O)(NCc1csc(-c2ccccc2)n1)c1ccc(Cl)s1	-9	6	.	93	1.1
C/C(N)=C(/C#N)C(=O)CSc1nnc(Nc2cccc(C)c2C)s1	52*[fluorescence artefact?]	65*	0.23	47	1.6
CN1C(C(=O)NCc2ccccc2)CC2Cn3c(nc4cc5ccccc5cc43)C21 (stereo not drawn)	.	.	0.33	.	.
Cc1cccc(NC(=O)Cn2nnc(-c3cccs3)n2)c1C	-6	-7	-0.53	119	1.2
COC(=O)c1ccc(C(=O)OC)c(NC(=O)c2cc3ccccc3o2)c1	15	19	.	364*[fluorescence artefact?]	0.9
CCc1[nH]c(=O)c(C#N)c2c1CCCC2	-9	-8	.	106	1
COC(=O)CCCC1=CC2=CC(=O)C(C)(OC(=O)c3ccc(Cl)nc3)C(=O)C2=CO1 (stereo not drawn)	.	.	-1.2	.	.
CCc1cc2c(=O)n(CC)c(SC(C)C(=O)Nc3c(C)n(C)n(-c4ccccc4)c3=O)nc2s1 (stereo not drawn)	1	55*	0.53	98	.
CCN(CC)c1ccc(C2C(C(=O)OC(C)C)C(=O)CC(C)(O)C2C(=O)OC(C)C)cc1 (stereo not drawn)	.	.	1.1	.	.
CCN1C(=O)c2cccc3c(NC(=O)c4ccc(S(=O)(=O)N5CCOCC5)cc4)ccc1c23	4	-1	3.7*	109	1.4
COc1ccc2oc(C(=O)c3ccccc3)c(N)c2c1	-4	-6	-1.1	91	2.1*
CCOC(=O)C(C(=O)OCC)c1cc(Br)c2noc3c2c1C(=O)c1ccccc1-3	.	.	-0.74	.	1.2
Cc1ccc(NC(=O)CN2C(=O)NC3(CCc4ccccc43)C2=O)cc1Cl (stereo not drawn)	.	.	-1.2	.	.
O=C(CCCn1c(=S)[nH]c2cc3c(cc2c1=O)OCO3)N1CCN(c2ccccc2)CC1	16	14	-0.79	96	1.1
SMILES	ERa SRC1 inh	ERb coact inh	hDAT+cocaine	ERa SRC1 pot	MT1-MMP txn act
CC(C)C(=O)N1CCC(CN=CC2=C(O)CC(C)(C)CC2=O)CC1	-17	-9	-0.58	103	1.2
CCn1c(SCC(=O)Nc2ccc3c(c2)OCCO3)nnc1-c1ccco1	-1	2	-0.046	105	0.9
Cc1c(Cl)cccc1NC(=O)CC1SCCNC1=O (stereo not drawn)	-7	54*	0.4	126	1.3
COc1cccc(C(=O)Nc2c(C(N)=O)oc3ccccc23)c1	1	90*[fluorescence artefact?]	0.014	81	1.2
Cc1ccc(NC(=O)NC(=O)CN2C(=O)NC3(CCc4ccccc43)C2=O)c(C)c1 (stereo not drawn)	9	2	2.5*	105	1.1
CCc1ccc2c(COC(=O)c3n[nH]c4ccccc34)cc(=O)oc2c1	32	18	-0.64	161	1.5
CCN(CC)CCCN1C=C2C(=O)C(C)(OC(=O)C3CCCC3)C(=O)C=C2C=C1c1ccsc1 (stereo not drawn)	.	.	-0.65	.	.
Cc1cc(N)ccc1-n1c(C)ccc1C	2	4	-0.36	99	1.1
CCn1cc(C(=O)NCc2cccs2)c(=O)c2ccc(C)nc21	7	2	2.9*	79	1
COc1cccc(-c2nnc3sc(C4CCCCC4)nn23)c1	3	-1	-8.3*	94	.
COC(C[C@H]1O[C@H]1C(=O)COCc1ccccc1)OC	.	.	1.1	.	.
COc1ccc(Br)cc1CNC(=O)C1CCCN(c2nc3ccccc3o2)C1 (stereo not drawn)	64*	28	-0.064	102	1.2
O=C(COc1ccc2c(c1)OCO2)Nc1ccc2c(c1)oc1ccccc12	51*[fluorescence artefact?]	25	-0.062	50	1.3
CSc1nnc2c3cc(F)ccc3n(Cc3ccccc3)c2n1	16	19	-0.82	336*	1.3
S=C(Nc1ccccc1)N1CCCCCC1	.	.	-8.4*	.	.
O=C1C2C3C=CC(C3)C2C(=O)N1CNc1ccc(O)cc1 (stereo not drawn)	61*[fluorescence artefact?]	87*[fluorescence artefact?]	-0.14	47	1.2
CC(=O)OC1CC(C)(C)N(OC(=O)c2ccc(N)cc2)C(C)(C)C1	61*	20	-0.13	54	1
CCN1CCN(Cc2ccc(NC(=O)c3ccc(C)c(NC(=O)c4csc(-c5ccncc5)n4)c3)cc2C(F)(F)F)CC1	.	.	1.8*	.	.
COC(=O)C1=C[C@@H](C(=O)OC)[C@@H]2C3=C(C(=O)[C@]2(C)NC(=O)c2ccccc2)[C@H](C)n2c(=O)n(-c4ccccc4)c(=O)n2[C@@H]3C1	.	.	0.66	.	.
COC(=O)[C@@]1(Cc2ccc(F)cc2)[C@H]2c3cc(C(=O)N4CCCC4)n(Cc4cccc5ccccc45)c3C[C@H]2CN1C(=O)c1ccccc1	.	.	.	.	1.2
CCOc1ccc2nc(NCCNC(=O)Nc3cccc(C)c3)c(C#N)cc2c1	51*[fluorescence artefact?]	11	-1.5	121	1.3
CCOc1ccccc1C1C(C#N)=C(SCC(=O)OC)NC(=O)C1C(=O)OC (stereo not drawn)	-5	85*[fluorescence artefact?]	1	107	1.2
CCc1c2c(nc3ccc(OC)cc13)COC2	.	.	.	.	1.3
CC1(C)CC2CC(C)(CN2S(=O)(=O)c2cccc(N)c2)C1 (stereo not drawn)	-8	0	0.21	237*[fluorescence artefact?]	1.3
CCCC[C@@H]1C[C@H]1C(NC(=O)c1cccs1)c1ccc(C(F)(F)F)cc1 (stereo partly drawn)	.	.	.	.	1.2
COc1ccc(-c2cc3ccccc3oc2=O)cc1NC(=O)c1ccc(Br)o1	66*[fluorescence artefact?]	6	-0.03	231*	1.2
CCOC(=O)c1c(C#N)c(SCC(=O)Nc2ccc(OC)cc2)nc2c1CN(CC)CC2	-2	-1	0.94	262*	1.1
Cc1cc(OCCn2cc(/C(N)=N/O)c3ccccc32)ccc1Cl	.	.	-0.03	.	.
